Assay results taken from PubChem BioAssay AID686978 (National Center for Advancing Translational Sciences (NCATS), 2013).
Screen size: about 420,000 compounds; about 64,000 (15%) were called active. Roughly 27% stayed inconclusive and do not appear here. Calls come from the whole dose curve; as a rule, active = well fitted inhibition curve with a large enough effect; inconclusive = small, poorly fitted or top-dose-only effect; inactive = flat fitted curve, though single readings scatter. These entries were drawn from the full list. A call without a number means that no potency is given here.
Potency is the fitted concentration of half-maximal effect.

Assay: qHTS for Inhibitors of human tyrosyl-DNA phosphodiesterase 1 (TDP1): qHTS in cells in absence of CPT; note: nearly all actives have a fitted effect of over 55% in size
Settings: DT40 Tdp1-/- hTDP1 cells, no CPT, ATP luminescence, 48 h; activity change, negative = growth inhibition: at 46.2 µM (top of the series)
Source text: Human tyrosyl-DNA phosphodiesterase 1 (TDP1) is a novel repair gene, and we propose to use it as a new target for anticancer drug development. TDP1 is not an essential protein, but under treatment with topoisomerase I poison (camptothecin: CPT), TDP1 works as a critical factor for cell survival. To directly identify novel TDP1 inhibitors active in a cellular environment, we have knocked-out the Tdp1 gene in chicken DT40 cells (Tdp1-/-) and generated a complemented counterpart cells that contains a stable transfection of the human TDP1 gene (Tdp1-/-;hTDP1 cells). For the primary screen, Tdp1-/-;hTDP1 cells will be exposed to small molecules in the presence or absence of CPT, and their growth kinetics will be evaluated after 48 hours by measuring ATP activity. […] The hit compounds will then be evaluated in the presence or absence of CPT using Tdp1-/- cells. […] In tertiary assays, biochemical gel-based assays will be used to assess whether the hit compounds specifically target TDP1.
To this end, we have screened this cell line against the MLSMR in two primary screens. In one screen we add CPT and in the other we screen in the absence of CPT; this AID represents the screen where CPT was absent.
NIH Chemical Genomics Center [NCGC]
NIH Molecular Libraries Probe Centers Network [MLPCN]
Assay Submitter (PI): Yves Pommier, NCI
DT40-hTDP1 cells without 20 nM Camptothecin (add 20 microL of DMSO in 1 L of cell culture medium) were dispensed at 400 cells/5microL/well in tissue culture treated 1536-well white wall/solid bottom assay plates (Greiner Bio-One North America, NC, U.S.A.) using a Multidrop Combi 8 channel dispenser (Thermo Fisher, Waltham, MA, USA). 23 nL compounds and controls were transferred using the pin tool (Kalypsys, San Diego, CA, USA) to the assay plates. The assay plates were then incubated at 37 masculineC for a minimum 48 hr. Three microL of Cell Titer Glo solution was added to the plates and incubated at RT in dark for 30 min. Luminescence was read using ViewLux (Perkin Elmer) with 1 sec exposure slow speed, high gain and 2x binning.
With `C[C@]12C=CC(=O)C=C1CC[C@@H]1[C@@H]2C(=O)C[C@@]2(C)[C@H]1CC[C@]2(O)C(=O)CO` the Potency was “inactive”. For `CC1(C)CC(=O)C(N=Nc2ccc(S(=O)(=O)N3CCCCCC3)cc2)=C(O)C1`, the Potency was “inactive”. In the case of `O=C(NCCCN1CCOCC1)c1ccc([N+](=O)[O-])cc1[N+](=O)[O-]`, the Potency is reported as “inactive”. With `COc1ccc(N2CCN(CCNC(=O)Nc3cc(Cl)ccc3Cl)CC2)cc1` the Potency was “inactive”. For `CCCCc1ccc(S(=O)(=O)NC(=O)C2(C)CCN2C(=O)c2ccccc2)cc1` (stereo not drawn), the Potency was “inactive”. For `CCCOc1ccc(N2C(=O)CC(N(CCc3ccc(S(N)(=O)=O)cc3)C(C)=O)C2=O)cc1` (stereo not drawn), the Potency was “inactive”. For `CCN1CCN(C(=O)/C=C\C(=O)O)CC1`, the Potency was “inactive”. In the case of `Cc1ccccc1OCC(=O)Nc1ccc(N2CCN(C(=O)C(C)C)CC2)c(Cl)c1`, the Potency is reported as 6.51 µM (active). In the case of `CC(=O)OC(C)C[N+](C)(C)C` (stereo not drawn), the Potency is reported as “inactive”. With `CC(=O)NS(=O)(=O)c1ccc2c(c1)Cc1cc(S(=O)(=O)NC(C)=O)ccc1-2` the Potency was “inactive”. In the case of `CCC1(CC)C(=O)C2=C3C1[C@H](C(=O)OC)C=C(C(=O)OC)C[C@H]3[C@H]1C(=O)N(Cc3ccccc3)C(=O)[C@H]1[C@H]2C` (stereo partly drawn), the Potency is reported as 16.4 µM (active). In the case of `CS(=O)(=O)N1CCc2nc(-c3ccccc3)sc2C1`, the Potency is reported as “inactive”. With `COc1ccc(C(N)c2csc(NC(=O)Nc3cccc(C(F)(F)F)c3)n2)cc1` (stereo not drawn) the Potency was 13 µM (active). In the case of `CCN(CC)S(=O)(=O)c1ccc2[nH]cc(C(=O)NCCc3ccccc3)c(=O)c2c1`, the Potency is reported as 14.6 µM (active). For `O=c1cc(CO)oc(C(Nc2cccc([N+](=O)[O-])c2)c2ccccn2)c1O` (stereo not drawn), the Potency was “inactive”. With `Cc1cccc(C)c1N1CCN(S(=O)(=O)N2CCOCC2)CC1` the Potency was “inactive”. In the case of `O=C(/C=C/c1ccc([N+](=O)[O-])o1)NNC(=O)c1ccc(F)cc1`, the Potency is reported as 1.84 µM (active). With `CN(C)CCN(C(=O)C1=COCCO1)c1nc2ccc(Cl)cc2s1` the Potency was “inactive”. In the case of `Cc1cccc(OCc2nnc(SCn3nnc4ccccc4c3=O)o2)c1`, the Potency is reported as “inactive”. For `CC1C/C(=N/NC(=O)c2cccs2)CC(C)(C)C1` (stereo not drawn), the Potency was “inactive”. With `Cn1nnnc1SCCNCc1ccc(Cl)c(Cl)c1` the Potency was “inactive”. For `O=S(=O)([N-]c1nc2ccccc2nc1-[n+]1ccc(Cc2ccccc2)cc1)c1ccc(Br)s1`, the Potency was 14.6 µM (active). In the case of `CN(CC(=O)Nc1cccc(F)c1)C(=O)C1CSC2(C)CCC(=O)N12` (stereo not drawn), the Potency is reported as “inactive”. With `O=C(Cc1ccccc1Cl)N1CCN(c2ccccn2)CC1` the Potency was “inactive”. With `O=c1[nH]c(-c2cccs2)nc2ccccc12` the Potency was “inactive”. For `Cc1ccc(S(=O)(=O)N2C[C@H]3C(=O)C[C@@H](c4cccc5ccccc45)N(S(=O)(=O)c4ccc(C)cc4)[C@H]3C[C@H]2c2ccc(Cl)cc2)cc1`, the Potency was “inactive”. In the case of `Cc1c(NC(=O)Nc2cccc([N+](=O)[O-])c2)c(=O)n(-c2ccccc2)n1C`, the Potency is reported as “inactive”. For `O=C(CCN1CCCO1)N1CCCC(N2CCN(c3cccc(C(F)(F)F)c3)CC2)C1` (stereo not drawn), the Potency was “inactive”. In the case of `COc1ccccc1C(=O)OCC(=O)NCCNC(=O)COC(=O)c1ccccc1OC`, the Potency is reported as “inactive”. In the case of `CC1CN(/C=C/C(=O)C(F)(F)F)CC(C)O1` (stereo not drawn), the Potency is reported as “inactive”. In the case of `O=C(Nc1ccc(S(=O)(=O)Nc2nccs2)cc1)c1cc(-c2ccncc2)nc2ccccc12`, the Potency is reported as “inactive”. In the case of `Cc1ccc(CNC(=O)c2ccccc2CCc2ccccc2)cc1`, the Potency is reported as “inactive”. In the case of `Cc1cc(OC(=O)c2ccc(OC(C)C)cc2)c([N+](=O)[O-])c(=O)[nH]1`, the Potency is reported as “inactive”. With `CCOc1cc(C)c(Cl)cc1S(=O)(=O)n1nnc2ccccc21` the Potency was “inactive”. In the case of `COc1cc(NC(=O)NCC2CCN(Cc3ccc(C)cc3)CC2)cc(OC)c1OC`, the Potency is reported as “inactive”. With `O=C(NCC(c1cccnc1)N1CCc2ccccc21)c1cccc(C(F)(F)F)c1` (stereo not drawn) the Potency was 14.6 µM (active). With `CCOc1ccccc1C(=O)Nc1ccc2c(c1)N(C)C(=O)c1ccccc1S2` the Potency was 3.66 µM (active). For `CC1CCN(C(=O)Cn2nnnc2CN2CCOCC2)CC1`, the Potency was “inactive”. In the case of `Cc1nnc(SCC(=O)N2CCc3ccccc32)n1-c1ccccc1`, the Potency is reported as “inactive”. With `COc1cc(C2OC(c3cc(OC)c(OC)c(OC)c3)C(C)C2C)cc(OC)c1OC` (stereo not drawn) the Potency was 18.4 µM (active). In the case of `CCN(CC)C(=O)N1CCN(C(=O)c2ccc(C)cn2)CC1`, the Potency is reported as “inactive”. With `CN(Cc1ccccc1)CC(O)COc1ccc(CNCc2cc3ccccc3s2)cc1` (stereo not drawn) the Potency was 29.1 µM (active). With `O=C(Cc1ccccc1F)NC1CCSc2ccccc21` (stereo not drawn) the Potency was “inactive”. With `CCOc1ccccc1-c1nc(CN2CCC(C(=O)N3CCOCC3)CC2)c(C)o1` the Potency was “inactive”. With `O=C(CCc1ccccc1)Nc1ccnn1C1CCN(Cc2ccc(OCCO)cc2)CC1` the Potency was “inactive”. With `CCN(c1ncnc2c1cnn2-c1ccc(C)cc1)C1CCCCC1` the Potency was “inactive”. With `CCCc1nc(N)nc2c1C(=O)CC(C)(C)C2` the Potency was “inactive”. With `COc1cc(C(=O)OCCCN2CCOCC2)cc(OC)c1OC` the Potency was “inactive”. For `CCOc1ccc(NC(=O)CN(C)CC(=O)NC(C)c2ccccc2)cc1OCC` (stereo not drawn), the Potency was “inactive”. With `CCOC(=O)c1ccccc1NC(=S)N1CCC(C(N)=O)CC1` the Potency was “inactive”. In the case of `CCc1ccc(NC(=O)Cn2nnc(C(=O)NCc3ccc(OC)cc3)c2N)cc1`, the Potency is reported as “inactive”. With `N#Cc1c(C(F)(F)F)cc(-c2ccccc2)nc1SCC(=O)N1CCOCC1` the Potency was “inactive”. With `Cc1ccc(CNC(=O)COC(=O)C2CCC2)cc1` the Potency was “inactive”.
